# Compounds with a hit are over-represented: about 7.3% of the library has one in this group of screens.
# FMDV inh: antivirals against foot and mouth disease virus. Potency, µM (series often up to 57.9 µM), actives largely listed as inhibitors. AID 1159524. 410,000 tested, 1.2% active. FMDV antiviral cell-based qHTS; calls by dose curve; tested in HEK293T cells; further: read-out not given here; nearly all actives have a fitted effect of over 45% in size
# HCV inhibitor: inhibitors of hepatitis C virus infection; Potency, µM (top dose mostly 41.8 µM), hits mostly inhibitors; AID 651820; Huh7.5.1 HCVcc-Cre infection, luciferase reporter, 44 h; 340,000 tested, 3.4% active; active means well fitted inhibition curve with a large enough effect; inconclusive means small, poorly fitted or top-dose-only effect, or another doubt; inactive means no such curve, though single readings can be large or run the other way
#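 Seed cells (1,000/well) for 4 h; treat with compound and infect with HCVcc-Cre, moi about 0.5. Incubate 44 h, then detect luciferase activity.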
# Vaccinia Venus: inhibitors of vaccinia virus (Venus reporter); Vaccinia virus Venus reporter expression, fluorescence; Potency, µM (series often up to 36.5 µM), most hits filed as inhibitors; 330,000 tested, 0.46% active; calls by dose curve; tested in A549 cells; further: nearly all actives have a fitted effect of over 30% in size
# Vaccinia mCherry: inhibitors of vaccinia virus infection (mCherry reporter signal) | Potency, µM (doses to about 36.5 µM), actives largely listed as inhibitors | 310,000 tested, 0.63% active | Vaccinia virus mCherry reporter infection, fluorescence; calls by dose curve; tested in A549 cells; further: nearly all actives have a fitted effect of over 35% in size
# HCMV antiviral: inhibitors of human cytomegalovirus; HFF cells, HCMV-luciferase reporter, 72 h; active compounds read low; activity change, negative = inhibition, % at 57.5 µM; 410,000 tested, 4.5% active; AID 1259415; in the data active means activity change below about -60%; inconclusive means no clear call, values can overlap the other calls; inactive means above about -39%
#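 Two compound doses tested in HFFs infected with HCMV-luciferase, MOI 1 PFU/cell, 72 h at 37C. Lysate luminescence read with OneGlo; data normalized against buffer-only and 10uM Salinomycin inhibitor controls.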
# Hits are given with their value; - = inactive; ? = inconclusive; . = not tested or not shown; + = active, no number; [ ] = dose if it differs, or a comment.
SMILES,FMDV inh,HCV inhibitor,Vaccinia Venus,Vaccinia mCherry,HCMV antiviral
CCCCOc1ccc(S(=O)(=O)NCc2csc(-c3ccc(OC)cc3)n2)cc1,-,.,-,-,-
CCOc1ccc(NC(=S)N2CCN(C/C=C/c3ccccc3)CC2)cc1,-,?,?,?,-
N#Cc1cccc(-c2ccc3c(c2)COCC(=O)N3CCN2CCOCC2)c1,.,.,.,.,-
CCOC(=O)C1=C[C@@H](C2CCCCC2)N(S(=O)(=O)c2ccc([N+](=O)[O-])cc2)[C@H]1c1ccccc1,?,.,-,-,-77
CCOC(=O)c1c(-c2ccccc2)oc2ccc(O)c(CN3CCCC3)c12,-,-,.,.,-62
OCc1ccccc1OCc1ccccc1,.,.,.,.,-
OCCNc1ncnc2c1ncn2[C@H]1CN(Cc2ccc(-c3ccccc3)cc2)C[C@@H](CO)O1,?,.,-,-,.
CCOCCc1nn2c(=O)cc(COC(=O)c3ccc4c(c3)OCO4)nc2s1,-,.,-,-,-
O=C(Cn1cc(SCc2ccc(C(F)(F)F)cc2)c2ccccc21)N1CCCC1,-,.,-,-,-
CC(C)CCNC(=O)c1c(N)n(Cc2ccc3c(c2)OCO3)c2nc3ccccc3nc12,-,-,.,.,-
O=c1c(-c2cccc(F)c2)nc2cncnc2n1Cc1ccccc1Cl,-,.,.,.,.
CCOc1ccc(NC(=S)N(CCCN2CCOCC2)Cc2cn(C)c3ccccc23)cc1,-,10µM,-,-,-92
O=C(c1ccc(S(=O)(=O)Cc2cc(F)ccc2F)c([N+](=O)[O-])c1)N1CCCCC1,?,-,-,-,?
Cc1ccc(NC(=O)c2c(C)oc3ccc(O)c(CN4CCCCCC4)c23)c(C)c1,-,.,-[7.34 µM],-[7.34 µM],-65
COCCNc1cc(N2CCN(C3CCCCC3)CC2)c2noc3c2c1C(=O)c1ccccc1-3,-,.,-,-,-
CCc1cccc(CC)c1NC(=O)c1c(C)oc2ccc(O)c(CN3CCCC3)c12,-,.,-,-,-
Nc1ccc(-n2c(N)c(C(=O)NCc3ccc4c(c3)OCO4)c3nc4ccccc4nc32)cc1,?,2.5µM,-,?,-
CC(=O)c1cccc(Nc2cc(C)nc3nc(-c4ccccc4C)nn23)c1,-,.,-,-,-
CC(C)(C)C(=O)Nc1cc2nn(-c3ccccc3)nc2cc1Cl,50µM,-,-,-,-88
CCOC(=O)c1cccn1C1C(=O)N(Cc2ccc3c(C)cc(=O)oc3c2)c2ccc(Cl)cc21 (stereo unspecified),.,.,.,.,-
Cc1nc(N2CCN(c3ccccc3)CC2)nc2c1C(=O)CC(C)C2 (stereo unspecified),-,11µM,.,.,-
CNc1nc(N)c([N+](=O)[O-])c(Nc2cccc(Cl)c2)n1,-,8.9µM,.,.,-
C[C@@H]1[C@H](c2ccccc2)OCCS(=O)(=O)N1Cc1ccccc1Br,.,.,-,-,.
COc1cccc(NC(=S)N2CCN(S(=O)(=O)c3ccc(F)cc3)CC2)c1,-,-,-,?,-63
COc1ccc(NC(=O)CSC2=Nc3ccccc3N=C(c3ccc(F)cc3)C2)cc1OC,?,.,-,-,-102
SMILES,FMDV inh,HCV inhibitor,Vaccinia Venus,Vaccinia mCherry,HCMV antiviral
CCOC(=O)c1cc(-c2ccc(C)cc2)n(CCCC(=O)Nc2cc(C)ccc2C)c1,-,.,-,?,+
O=C(CN1C(=O)NC2(CCCC2)C1=O)Nc1nc(-c2ccc(F)c(F)c2)cs1,?,4µM,.,.,-
C=CCNc1nc(N)c([N+](=O)[O-])c(Nc2cccc(Cl)c2)n1,-,2.8µM,-,-,-
OC[C@@H]1CN(Cc2ccco2)C[C@H](n2cnc3c(NCc4ccc(F)cc4)ncnc32)O1,-,.,-,-,-69
COc1cc(/C=C/C(=O)c2ccc(C)c([N+](=O)[O-])c2)cc(OC)c1O,14µM,?,-,?,-
Cc1cccc(C)c1NC(=O)c1cc(S(=O)(=O)N2CCc3ccccc3C2)ccc1F,?,.,-,-,-
Cc1ccc(NC(=O)c2c(C)oc3ccc(O)c(CN4CCCCCC4)c23)cc1,?,.,-[7.34 µM],-[7.34 µM],-85
Cc1nc(-n2nc(C)c(CCC(C)C)c2C)sc1C(=O)Nc1ccc(Br)cc1,-,.,-,-,-
O=C(CSc1ncnc2[nH]ncc12)Nc1nc(-c2ccc(F)c(F)c2)cs1,14µM,?,.,.,-90
Cc1ccc(NC(=O)c2c(C)oc3ccc(O)c(CN4CCOCC4)c23)cc1,-,.,-,-,-
O=C(NCCc1ccc(Cl)cc1)C1CCN(Cc2cc3ccccc3n2Cc2ccccc2)CC1,-,.,-,-,-
Cc1ccc2nc(-c3ccccc3)nn2c1,11µM,-,-,-,-
CN1CCCCC(NC(=O)c2cccc(F)c2)C1=O (stereo unspecified),.,.,.,.,-
COc1ccc(-c2cc(C(C)=O)c(C)n2CCC(=O)Nc2cccc(C)c2C)cc1,-,.,-,-,-
COc1ccc(NC(=S)N(CCCN2CCOCC2)Cc2cn(C)c3ccccc23)cc1,-,?,-,-,-98
CC(C(=O)Nc1ccc([N+](=O)[O-])cc1)N1CCN(C/C=C/c2ccccc2)CC1 (stereo unspecified),28µM,?,-,-,?
C[C@]12CC[C@H](O)C[C@@H]1CC[C@@H]1[C@@H]2CC[C@]2(C)C(=O)CC[C@@H]12,-,-,-,-,-
CC(C)CNC(=O)c1c(N)n(Cc2ccc3c(c2)OCO3)c2nc3ccccc3nc12,-,-,.,.,-80
CCOC(=O)c1c(C)[nH]c(C)c1S(=O)(=O)N1CCCC(C(=O)Nc2cccc(CC)c2)C1 (stereo unspecified),-,.,-,-,-
CN1CC(=O)N/C1=N\C(=O)Nc1cccc(Cl)c1,.,.,.,.,-
